In PubChem BioAssay (NCATS):
Inconclusive results are not listed. A call without a number means that no potency is given here. Active and inactive are the calls of the source. Calls come from the whole dose curve; as a rule, active = well fitted inhibition curve with a large enough effect; inconclusive = small, poorly fitted or top-dose-only effect; inactive = flat fitted curve, though single readings scatter.

What follows are compounds tested against Glutathione peroxidase 1 (Homo sapiens) (UniProt P07203) (assay: Primary qHTS Assay for Inhibitors of Recombinant Selenoprotein Glutathione Peroxidase 1 (GPX1) (AID 1845191; note: nearly all actives have a fitted effect of over 65% in size)). Settings: recombinant GPX1, GR-coupled NADPH fluorescence, 15 min; series mostly up to 48.8 µM.
Chain of Glutathione peroxidase 1 (Homo sapiens) (P07203 whole entry, looked up): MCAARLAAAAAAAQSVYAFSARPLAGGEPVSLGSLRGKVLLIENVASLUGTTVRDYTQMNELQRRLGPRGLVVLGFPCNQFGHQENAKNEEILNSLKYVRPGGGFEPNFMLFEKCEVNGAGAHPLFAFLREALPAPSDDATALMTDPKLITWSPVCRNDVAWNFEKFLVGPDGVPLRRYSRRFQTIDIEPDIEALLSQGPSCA
In short: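 GR-coupled assay: compounds preincubated 30 min at room temperature with GPX1, then reaction started with CHP; final 10 nM GPX1, 1 mM GSH, 0.5 mM CHP, 0.5 mM NADPH, 100 nM GR, 0.01% BSA, pH 7.5 Tris buffer. NADPH fluorescence (340/450 nm) read at 0 and 15 min.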
Potency is the fitted concentration of half-maximal effect.

| SMILES | Potency |
| --- | --- |
| CCN1CCN(C(c2ccc(C)cc2)c2sc3nc(-c4ccco4)nn3c2O)CC1 (stereo unspecified) | inactive |
| CCN(C(=O)CO)[C@H]1CN(C(=Nc2cccc(OC(F)F)c2)NC#N)N=C1c1ccc(Cl)c(Cl)c1 | inactive |
| COc1ccc(-c2c(C)nn3c4c(cnc23)C(=O)CC(c2ccc(C)cc2)C4)cc1 (stereo unspecified) | inactive |
| CCOC(=O)N[C@@H]1CC[C@@H]2[C@@H](C1)C[C@H]1C(=O)O[C@H](C)C1[C@H]2/C=C/c1ccc(-c2cccc(F)c2)cn1 (stereo partly specified) | inactive |
| COc1ccc(-c2nn3c(-c4ccco4)nnc3s2)cc1OC | inactive |
| CN[C@@H]1[C@H](O[C@H]2[C@H](O[C@@H]3[C@@H](O)[C@H](O)[C@@H](N=C(N)N)[C@H](O)[C@H]3NC(=N)N)O[C@@H](C)[C@]2(O)CO)O[C@@H](CO)[C@H](O)[C@H]1O | inactive |
| Nc1c(C(=O)Nc2ccc(F)cc2)sc2nc(-c3cccs3)cc(C(F)(F)F)c12 | 14.3 µM (active) |
| CC(C)Oc1ccc(-c2c[nH]cc2CN(C)CCN)cc1 | inactive |
| N#Cc1ccc(-c2csc(NN=C3CCCC3)n2)cc1 | inactive |
| CCN(CCN(C)C)C(=O)CNCc1cc(C(=O)O)ccn1 | inactive |
| Cc1cccc(N2C(=O)N(Cc3ccc(C(C)(C)C)cc3)c3ccccc3S2(=O)=O)c1 | inactive |
| OC[C@H]1O[C@@H](c2ccc(F)c(Cc3cc4ccccc4s3)c2)[C@H](O)[C@@H](O)[C@@H]1O | inactive |
| CN(Cc1cccc(N2CCN(C(c3ccccc3)c3ccccc3)CC2)c1)[S+](C)(=O)[O-] | inactive |
| Fc1ccc(N2CCN(c3nc4ccccc4c4nc(-c5cccnc5)nn34)CC2)cc1 | inactive |
| C=C1/C(=C\C=C2/CCC[C@@]3(C)C2CC[C@@H]3[C@H](C)/C=C\[C@@H](O)C2CC2)C[C@@H](O)C[C@@H]1O (stereo partly specified) | inactive |
| Cc1ccc(-c2nc(-c3cc4cccc(OCc5cccc(C)c5)c4oc3=O)no2)cc1 | inactive |
| CC(C)(C)c1ccc(S(=O)(=O)Nc2ccc(-n3ccnc3)cc2)cc1 | inactive |
| C=CS(=O)(=O)N1CCCN(c2cc(NCCC(=O)O)nc(-c3ccccn3)n2)CC1 | inactive |
| NNCCc1ccc(NC(=O)CCCc2ccccc2)cc1 | inactive |
| O=C(CCc1cc(=O)[nH]o1)N[C@H](C1CCNCC1)C1CC(O)C1 (stereo partly specified) | inactive |
| CCO/N=C(\C(=O)N[C@@H]1C(=O)N2C(C(=O)O)=C(Sc3nc(-c4cc[n+](C)cc4)cs3)CS[C@H]12)c1nsc(NP(=O)(O)O)n1 | 4.04 µM (active) |
| Cn1cc(C2=C(c3cn(CCCN)c4ccccc34)C(=O)NC2=O)c2ccccc21 | inactive |
| OCCN1CCN(C(c2ccc(Cl)cc2Cl)c2sc3nc(-c4ccco4)nn3c2O)CC1 (stereo unspecified) | inactive |
| COCC1=C(C(=O)O)N2C(=O)[C@@H](NC(=O)/C(=N\OC)c3csc(N)n3)[C@H]2SC1 | 18 µM (active) |
| CC(C)=C(C#N)C(=O)N1CCCN(c2cc(NCCC(=O)O)nc(-c3ccccn3)n2)CC1 | inactive |
| Oc1c(C(c2ccccc2)N2CCOCC2)sc2nc(-c3ccco3)nn12 (stereo unspecified) | inactive |
